The panel holds about 79,000 compounds, 15% with a hit somewhere; the sample as a whole holds those more often. Active and inactive are the calls of the source. No stated cut-off is given here; in the data, active means growth inhibition above about 70%; inactive means the rest.
How the values were obtained:
[1] = NCI Yeast Anticancer Drug Screen. Data for the rad52 strain (AID 147);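 further: 0% = growth of vehicle-treated control cultures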; settings: S. cerevisiae rad52 mutant growth inhibition, hits give high values
Outline: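 Vehicle-treated cultures served as the reference for growth inhibition of compound-exposed yeast bearing a DNA repair mutation.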

[2] = NCI Yeast Anticancer Drug Screen. Data for the wt1 strain (AID 149);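 further: 0% = growth of vehicle-treated wt1 cultures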; settings: S. cerevisiae wt1 strain (SPY 50644) growth inhibition, hits give high values
Outline: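 wt1 yeast, compound-treated; % growth inhibition vs vehicle control.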

[3] = NCI Yeast Anticancer Drug Screen. Data for the rad50EPP+ strain (AID 151);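 further: 0% = growth of vehicle-treated control cultures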; settings: S. cerevisiae rad50 mutant strain, hits give high values
Outline: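 In this screen, rad50EPP+ yeast were exposed to compounds. Growth inhibition was scored against vehicle-treated controls.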

[4] = NCI Yeast Anticancer Drug Screen. Data for the rad50 strain (AID 155);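 further: 0% = growth of vehicle-only cultures of the same strain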; settings: S. cerevisiae rad50 strain growth inhibition, hits give high values
Outline: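 Genetically altered yeast (DNA repair pathway); compound treatment; growth inhibition vs vehicle ctrl.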

[5] = NCI Yeast Anticancer Drug Screen. Data for the mec2-1 strain (AID 157); settings: S. cerevisiae mec2-1 strain, hits give high values
Outline: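 Vehicle-treated cultures served as reference for growth inhibition of compound-exposed mec2-1 yeast.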

[6] = NCI Yeast Anticancer Drug Screen. Data for the rad14 strain (AID 159);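 further: 0% = growth of vehicle-treated control cultures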; settings: S. cerevisiae rad14 strain growth inhibition, hits give high values
Outline: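 Test compounds were applied to a repair-deficient yeast strain. Its growth was then compared with that of cultures given vehicle alone, and inhibition was expressed relative to those controls.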

[7] = NCI Yeast Anticancer Drug Screen. Data for the sgs1 mgt1 strain (AID 161);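 further: 0% = growth of cultures given vehicle only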; settings: S. cerevisiae sgs1 mgt1 strain, hits give high values
Outline: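 Test agents were incubated with a DNA-repair-mutant yeast strain. Growth was then read and compared against vehicle-treated controls.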

[8] = NCI Yeast Anticancer Drug Screen. Data for the CLN2oe strain (AID 163);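 further: 0% = growth of vehicle-only control cultures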; settings: S. cerevisiae CLN2oe strain, hits give high values
Outline: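 Inhibition relative to vehicle-treated yeast is reported. Cells: strain with genetic alteration in cell-cycle control, grown with compound.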

[9] = NCI Yeast Anticancer Drug Screen. Data for the bub3 strain (AID 167); settings: S. cerevisiae bub3 mutant strain, hits give high values
Outline: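 Yeast carrying a defined mutation is treated with each compound, and growth is compared with that of vehicle-exposed cells to give inhibition.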

[10] = NCI Yeast Anticancer Drug Screen. Data for the wt2 strain (AID 169);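 further: 0% = growth of vehicle-treated yeast cultures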; settings: S. cerevisiae wt2 strain growth inhibition, hits give high values
Outline: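 Inhibition of yeast growth was determined after compound treatment, normalised to controls receiving only vehicle.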

[11] = NCI Yeast Anticancer Drug Screen. Data for the mlh1 strain (AID 171);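 further: 0% = growth of vehicle-treated control cultures of the same strain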; settings: S. cerevisiae mlh1 strain growth inhibition, hits give high values
Outline: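 Vehicle-normalised growth inhibition of a repair- or checkpoint-altered yeast strain following compound treatment.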

[12] = NCI Yeast Anticancer Drug Screen. Data for the sgs1 strain (AID 173);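 further: 0% = growth of vehicle-only control cultures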; settings: S. cerevisiae sgs1 mutant, hits give high values
Outline: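 Screen format: yeast with repair or checkpoint alterations, compound exposure, growth read relative to vehicle.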

[13] = NCI Yeast Anticancer Drug Screen. Data for the mlh1 rad18 strain (AID 175); settings: S. cerevisiae mlh1 rad18 strain growth inhibition, hits give high values
Outline: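 Vehicle-treated cultures served as the reference for growth inhibition in a yeast strain carrying DNA damage repair alterations exposed to each compound.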

[14] = NCI Yeast Anticancer Drug Screen. Data for the rad18 strain (AID 177); settings: S. cerevisiae rad18 mutant growth inhibition, hits give high values
Outline: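 Test articles were incubated with altered yeast defective in DNA damage repair. Results are given as inhibition of growth versus vehicle.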

[15] = at 5.0 µM (retest, dose inferred, filed as 0.5)
[16] = at 50.0 µM (retest, dose inferred, filed as 5.0)

Measured: growth inhibition

CC(C)c1[nH]nc(C(N)=O)c1N=NN(C)C
inactive: [1]; at 1.2 µM 3% | [1]; at 3.7 µM 4% | [1]; at 11.0 µM 40% | [2]; at 1.2 µM -5% | [2]; at 3.7 µM -4% | [2]; at 11.0 µM -8% | [2]; at 33.0 µM -7% | [2]; at 100.0 µM -1% | [3]; at 1.2 µM -1% | [3]; at 3.7 µM 15% | [3]; at 11.0 µM 37% | [4]; at 1.2 µM -5% | [4]; at 3.7 µM 3% | [4]; [15] -90% | [4]; at 11.0 µM 33% | [5]; at 1.2 µM 1% | [5]; at 3.7 µM -1% | [5]; [15] -46% | [5]; at 11.0 µM -10% | [5]; at 33.0 µM 4% | [5]; [16] -16% | [5]; at 50.0 µM 24.4% | [5]; at 100.0 µM 61% | [6]; at 1.2 µM -1% | [6]; at 3.7 µM 1% | [6]; at 11.0 µM 6% | [6]; at 33.0 µM 12% | [6]; at 100.0 µM 29% | [7]; [15] -47% | [7]; [16] 24% | [7]; at 50.0 µM 28.9% | [8]; at 1.2 µM -3% | [8]; at 3.7 µM -5% | [8]; at 11.0 µM -2% | [8]; at 33.0 µM -5% | [8]; at 100.0 µM 6% | [9]; at 1.2 µM -17% | [9]; at 3.7 µM -5% | [9]; [15] -63% | [9]; at 11.0 µM -5% | [9]; at 33.0 µM -14% | [9]; [16] -87% | [9]; at 50.0 µM -4% | [9]; at 100.0 µM -2% | [10]; at 1.2 µM -2% | [10]; at 3.7 µM -1% | [10]; at 11.0 µM -2% | [10]; at 33.0 µM -8% | [10]; at 100.0 µM 4% | [11]; at 1.2 µM 4% | [11]; at 3.7 µM -8% | [11]; at 11.0 µM -2% | [11]; at 33.0 µM -3% | [11]; at 100.0 µM 4% | [12]; at 1.2 µM -2% | [12]; at 3.7 µM -6% | [12]; at 11.0 µM 12% | [12]; at 33.0 µM 51% | [13]; [15] -101% | [13]; [16] 24% | [13]; at 50.0 µM 58.1% | [14]; at 1.2 µM 3% | [14]; at 3.7 µM 12% | [14]; at 11.0 µM 39%
active: [1]; at 33.0 µM 87% | [1]; at 100.0 µM 95% | [3]; at 33.0 µM 73% | [3]; at 100.0 µM 91% | [4]; at 33.0 µM 81% | [4]; [16] 83% | [4]; at 50.0 µM 91.5% | [4]; at 100.0 µM 93% | [12]; at 100.0 µM 84% | [14]; at 33.0 µM 80% | [14]; at 100.0 µM 94%
